Test results from PubChem BioAssay AID1159580 (chemical genetic matrix, 2015).
“And” between values parts separate entries of the source, which are not always exact repeats. Equal entries are not always repeated. In all, about 5,500 compounds went through this assay and about 2,000 (36%) were called active. Another 18% or so got no clear call; they are omitted. No stated cut-off is given here; in the data, active means normalized growth mostly below about 0.91 (no sharp cut-off); inconclusive means no clear call, values can overlap the other calls; inactive means mostly above about 0.92. This is one part of the list.

Experiment: chemical genetic growth profiling, strain panel (AID 1159580);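 further: tested at 20 µM; growth read once vehicle control cultures reached saturation at 30 °C; 1 = growth at the plate median or of vehicle wells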
Settings: S. cerevisiae deletion strains, growth OD

Measured: normalized growth

O=C(O)CN1C(=O)c2cccc3cccc(c23)C1=O
inactive: locus YAL013W, strain DEP1, stronger effect = lower value 1 | locus YAL021C, strain ccr4, stronger effect = lower value 0.956 | locus YAL026C, strain drs2, stronger effect = lower value 0.987 | locus YAL030W, strain snc1, stronger effect = lower value 0.986 | locus YBL061C, strain skt5, stronger effect = lower value 0.973 | locus YBR009C, strain hhf1, stronger effect = lower value 0.985 | locus YBR021W, strain FUR4, stronger effect = lower value 1 | locus YBR023C, strain chs3, stronger effect = lower value 0.976 | locus YBR171W, strain sec66, stronger effect = lower value 0.968 | locus YBR229C, strain ROT2, stronger effect = lower value 1.01 | locus YBR231C, strain swc5, stronger effect = lower value 0.986 | locus YBR279W, strain paf1, stronger effect = lower value 0.978 | locus YCL011C, strain gbp2, stronger effect = lower value 0.975 | locus YCL016C, strain dcc1, stronger effect = lower value 0.982 | locus YCL029C, strain bik1, stronger effect = lower value 0.978 | locus YCL061C, strain MRC1, stronger effect = lower value 0.985 | locus YCL069W, strain vba3, stronger effect = lower value 0.99 | locus YCR088W, strain abp1, stronger effect = lower value 1.01 | locus YDL005C, strain med2, stronger effect = lower value 0.974 | locus YDL035C, strain GPR1, stronger effect = lower value 0.994 | locus YDL040C, strain nat1, stronger effect = lower value 0.982 | locus YDL074C, strain BRE1, stronger effect = lower value 1.05 | locus YDL101C, strain DUN1, stronger effect = lower value 1.01 | locus YDL134C, strain PPH21, stronger effect = lower value 0.994 | locus YDL185W, strain tfp1, stronger effect = lower value 0.964 | locus YDL192W, strain arf1, stronger effect = lower value 0.991 | locus YDR001C, strain nth1, stronger effect = lower value 0.979 | locus YDR069C, strain doa4, stronger effect = lower value 0.993 | locus YDR101C, strain arx1, stronger effect = lower value 0.998 | locus YDR137W, strain rgp1, stronger effect = lower value 0.938 | locus YDR159W, strain sac3, stronger effect = lower value 0.993 | locus YDR162C, strain NBP2, stronger effect = lower value 0.982 | locus YDR195W, strain ref2 1.01 | locus YDR297W, strain sur2, stronger effect = lower value 0.979 | locus YDR318W, strain mcm21, stronger effect = lower value 0.978 | locus YDR334W, strain swr1, stronger effect = lower value 0.967 | locus YDR335W, strain msn5, stronger effect = lower value 0.985 | locus YDR388W, stronger effect = lower value 0.994 | locus YDR392W, strain spt3, stronger effect = lower value 0.811 | locus YDR502C, strain sam2, stronger effect = lower value 0.998 | locus YEL003W, strain gim4, stronger effect = lower value 0.99 | locus YEL037C, strain rad23, stronger effect = lower value 0.982 | locus YEL061C, strain CIN8 (second series), stronger effect = lower value 0.974 | locus YEL061C, strain CIN8, stronger effect = lower value 1.01 | locus YER015W, strain faa2, stronger effect = lower value 0.998 | locus YER016W, strain bim1, stronger effect = lower value 0.996 | locus YER110C, stronger effect = lower value 0.977 | locus YER111C, strain swi4, stronger effect = lower value 0.975 | locus YER155C, strain BEM2 (second series), stronger effect = lower value 0.954 | locus YER155C, strain BEM2, stronger effect = lower value 0.999 | locus YER167W, strain BCK2, stronger effect = lower value 0.991 | locus YFR010W, strain ubp6, stronger effect = lower value 0.968 | locus YGL078C, strain dbp3, stronger effect = lower value 0.986 | locus YGL086W, strain mad1, stronger effect = lower value 1 | locus YGL167C, strain pmr1, stronger effect = lower value 0.987 | locus YGL173C, strain kem1, stronger effect = lower value 0.983 | locus YGL227W, strain vid30, stronger effect = lower value 0.996 | locus YGL240W, strain doc1, stronger effect = lower value 1 | locus YGL248W, strain PDE1, stronger effect = lower value 1.02 | locus YGL253W, strain hxk2, stronger effect = lower value 0.984 | locus YGR135W, strain pre9, stronger effect = lower value 0.966 | locus YGR252W, strain gcn5, stronger effect = lower value 1.04 | locus YHR013C, strain ard1, stronger effect = lower value 0.909 | locus YHR027C, strain rpn1, stronger effect = lower value 0.985 | locus YHR030C, strain SLT2, stronger effect = lower value 0.99 and 0.965 | locus YHR079C, strain IRE1 (second series), stronger effect = lower value 0.984 | locus YHR079C, strain IRE1, stronger effect = lower value 0.972 | locus YHR094C, strain hxt1, stronger effect = lower value 0.994 | locus YHR129C, strain ARP1, stronger effect = lower value 0.994 | locus YHR142W, strain chs7, stronger effect = lower value 0.944 | locus YHR200W, strain rpn10, stronger effect = lower value 0.972 | locus YIL066C, strain RNR3, stronger effect = lower value 1.01 | locus YIL073C, strain SPO22, stronger effect = lower value 0.897 | locus YIL125W, strain kgd1, stronger effect = lower value 0.989 | locus YIR030C, strain dcg1, stronger effect = lower value 0.985 | locus YJL092W, strain hpr5, stronger effect = lower value 0.981 | locus YJL095W, strain BCK1 (second series), stronger effect = lower value 0.986 | locus YJL095W, strain BCK1, stronger effect = lower value 1.04 and 0.965 | locus YJL115W, strain asf1, stronger effect = lower value 0.982 | locus YJL129C, strain trk1, stronger effect = lower value 0.988 | locus YJL134W, strain LCB3, stronger effect = lower value 0.998 | locus YJL154C, strain vps35, stronger effect = lower value 1.01 | locus YJL164C, strain tpk1, stronger effect = lower value 0.989 | locus YJL166W, strain qcr8, stronger effect = lower value 0.953 | locus YJL168C, strain set2, stronger effect = lower value 0.993 | locus YJL187C, strain SWE1 (second series), stronger effect = lower value 1.04 | locus YJL187C, strain SWE1, stronger effect = lower value 0.976
